97 compounds from PubChem BioAssay AID1850 (Southern Research Specialized Biocontainment Screening …, 2009) can be followed below.

Out of some 310,000 compounds screened, about 1,000 (0.32%) were called active. The rule behind the calls is not given here. A selection follows. Potency and affinity values are given separately.

A short description of this assay: PhoP regulon inhibitors, Salmonella typhi PhoP promoter GFP reporter, confirmatory (AID 1850).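 Note: 0% = induced wells with vehicle and 100% = uninduced wells.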 Conditions: fluorescence, 4 h, at 50 µM, hits give high values.
For the compound `CCOc1cc(C(=O)Nc2ccc3c(c2)OCO3)ccc1OCCOc1ccccc1Cl`, the inhibition (commonly the change of the read-out against control, counted positive when it falls) is -0.32% (inactive).

In the case of `Cc1ccc2nc3c(c(Nc4cccc(O)c4)c2c1)CCC3`, the inhibition is 7.27% (inactive).

As for `CC(=O)c1cccc(Nc2c3c(nc4ccccc24)CCC3)c1`, the inhibition is 12.8% (inactive).

Turning to `O=C(Cc1ccsc1)Nc1cc(F)ccc1F`, the inhibition was 3.38% (inactive).

With `O=C(COc1ccc(S(=O)(=O)N2CCCCC2)cc1Cl)N1CCOCC1`, the inhibition is -6.77% (inactive).

For `COc1ccc(Cl)cc1NC(=O)C1CC(=O)N(C2CCCCC2)C1` (configuration not stated), the inhibition is -8.7% (inactive).

As to `O=C(COC(=O)c1ccc(Br)o1)NCCNC(=O)COC(=O)c1ccc(Br)o1`, the inhibition was -1.54% (inactive).

`Cc1cc(C(=O)N2CCC(Cc3ccccc3)CC2)c(C)o1`: the inhibition was -3.49% (inactive).

Consider `CCc1ccc(NC2=NCCCS2)cc1`, for which the inhibition was 39.5% (inactive).

As for `CCOc1ccc(NC2=NCCCS2)cc1`, the inhibition was -2.96% (inactive).

Regarding `CCCCC(CC)COC(=O)c1ccccc1C(=O)OCC(CC)CCCC` (configuration not stated), the inhibition is -4.54% (inactive).

With `COC(=O)[C@@H](N)CCCN=C(N)N[N+](=O)[O-]`, the inhibition is -16.2% (inactive).

As for `CCOc1ccc(OCCSc2nc(N)cc(=O)[nH]2)cc1`, the inhibition was 12.9% (inactive).

As to `C=CCNC(=O)c1cc2cccc(OC)c2oc1=O`, the inhibition was -9.75% (inactive).

Consider `COCC(=O)NNS(=O)(=O)c1ccccc1[N+](=O)[O-]`, for which the inhibition is 0.41% (inactive).

Take `O=S(=O)(c1ccc(F)c(F)c1F)N1CCN(C(=S)NC2CC3CCC2C3)CC1` (configuration not stated): the inhibition is 3.26% (inactive).

Turning to `COc1ccc(-c2noc(N3CCCC(C(=O)Nc4ccccc4F)C3)n2)cc1` (configuration not stated), the inhibition is 4.79% (inactive).

For the compound `S=C(NC1CC2CCC1C2)N1CCN(c2cccc(Cl)c2)CC1` (configuration not stated), the inhibition is 15.8% (inactive).

Turning to `CC1CCCN(C(=S)NCc2ccccc2)C1` (configuration not stated), the inhibition was -5.12% (inactive).

`Cc1c(-n2cc(C(=O)O)c(=O)c3cc(F)c(N4CCCC(O)C4)c(F)c32)c(=O)n(-c2ccccc2)n1C` (configuration not stated): the inhibition is 2.49% (inactive).

Consider `CC1CCN(c2c(NCC3CCC(C(=O)NCc4ccccc4)CC3)c(=O)c2=O)CC1` (configuration not stated), for which the inhibition is -9.12% (inactive).

Consider `Cc1ccccc1N1C(=O)c2sc3nc4c(c(=O)n3c2C1=O)CCC4`, for which the inhibition is 0.93% (inactive).

As to `O=C(OCCN=C1NS(=O)(=O)c2ccccc21)c1ccco1`, the inhibition is 5.3% (inactive).

`O=C(c1cccc(S(=O)(=O)N2CCCC2)c1)N1CCN(c2ccccc2F)CC1`: the inhibition was -7.17% (inactive).

On to `O=C(CSc1nc2[nH]ncc2c(=O)n1-c1ccc(Cl)c(Cl)c1)NCc1ccccc1Cl`, for which the inhibition is -3.93% (inactive).

As to `C/C(=N\NC(=O)c1cccnc1)c1ccccc1`, the inhibition was -2.72% (inactive).

With `CC(=O)Nc1ccc(S(=O)(=O)NCC2CCC(C(=O)NCCCN3CCCC3=O)CC2)cc1` (configuration not stated), the inhibition was -3.51% (inactive).

`COc1ccc(S(=O)(=O)N2CCc3ccccc32)cc1C(=O)O`: the inhibition was 0.91% (inactive).

In the case of `O=C(NCc1cccnc1)c1cc(Sc2ccc(F)cc2F)nc2ccccc12`, the inhibition is -9.05% (inactive).

Consider `COc1ccc(CC(=O)NNC(=S)NC(=O)c2cccnc2)cc1`, for which the inhibition is 9.02% (inactive).

Regarding `Cc1n[nH]c(C)c1CCNC(=O)C1CCC(=O)N(CCc2cccc(F)c2)C1` (configuration not stated), the inhibition is -2.89% (inactive).

For `COC(=O)CC1C(=O)NCCN1C(=S)Nc1ccc(F)cc1` (configuration not stated), the inhibition is 4.44% (inactive).

For `COC(=O)C(C)NC(=S)N1CC2C[C@@H](C1)Cn1c2cccc1=O` (some centres not stated), the inhibition is 3.1% (inactive).

Consider `CCn1cc(C(=O)O)c(=O)c2cnc(N3CCN(C(=S)Nc4ccc(F)cc4)CC3)nc21`, for which the inhibition is -5.98% (inactive).

On to `COC(=O)C1=C(N)Oc2cc(N(C)C)ccc2C1c1ccccc1OC` (configuration not stated), for which the inhibition was -7.55% (inactive).

On to `Cc1ccc(CNC(=O)CSCc2ccccc2F)cc1`, for which the inhibition was 3.95% (inactive).

In the case of `Cc1ccccc1N1CC(C(=O)NC2CCCC2)CC1=O` (configuration not stated), the inhibition is -18.4% (inactive).

As for `CCCNC(=O)COc1coc(CN2CCN(c3cccc(Cl)c3)CC2)cc1=O`, the inhibition is 9.58% (inactive).

As to `Cc1c(NC(=O)c2nn3c(c2Br)NC(c2ccccc2)CC3C(F)(F)F)c(=O)n(-c2ccccc2)n1C` (configuration not stated), the inhibition is -3.46% (inactive).

With `c1cc2ccc3ccc(CN4CCOCC4)c4ccc(c1)c2c34`, the inhibition is -8.34% (inactive).

For `OC1CCCN(Cc2cccc3ccccc23)C1` (configuration not stated), the inhibition was -1.87% (inactive).

On to `Cc1nnc(NC(=O)CCSc2ccc(Cl)cc2)s1`, for which the inhibition was -3% (inactive).

For the compound `COCCCN1CCN(C2Cc3ccccc3Sc3ccc(Cl)cc32)CC1` (configuration not stated), the inhibition was 1.9% (inactive).

Turning to `COc1ccc2c(c1)CC(N1CCN(C)CC1)c1cc(OC)ccc1S2` (configuration not stated), the inhibition was 21.4% (inactive).

With `CC(C)c1ccc2c(c1)C(N1CCN(C)CC1)Cc1cccnc1S2` (configuration not stated), the inhibition was 15.7% (inactive).

On to `CSc1ccc2c(c1)C(N1CCN(C)CC1)Cc1ccccc1S2` (configuration not stated), for which the inhibition was 12.9% (inactive).

Consider `CN1CCN(CCOC2Cc3ccccc3Sc3ccc(Cl)cc32)CC1` (configuration not stated), for which the inhibition is -19.4% (inactive).

In the case of `Fc1ccc2c(c1)Sc1ccc(Cl)cc1CC2N1CCN(CCC2OCCO2)CC1` (configuration not stated), the inhibition is 12.3% (inactive).

In the case of `Cc1cc(C)c(C(=O)/C=C/c2cccc3ccccc23)c(=O)[nH]1`, the inhibition is -11.9% (inactive).

For `CCn1c(=O)cc(SCC(=O)N2CCOCC2)c2ccccc21`, the inhibition was 0.81% (inactive).

In the case of `Cc1cccc(OCCc2c(C)[nH]c(=S)[nH]c2=O)c1`, the inhibition was -1.55% (inactive).

For `NC(=O)CSc1nnc(Cn2c(=O)sc3ccccc32)n1CCc1ccccc1`, the inhibition was 1.95% (inactive).

`COc1cccc(NC(=O)CCCCCN2C(=O)[C@@H]3Cc4ccccc4CN3C2=O)c1`: the inhibition was 6.78% (inactive).

In the case of `CCN1C(=O)CSC1=Nc1ccc(OC)cc1`, the inhibition is -7.25% (inactive).

In the case of `COc1cc(OC)c(OC)cc1CNCCNC(=O)c1nonc1N`, the inhibition is 6.25% (inactive).

As to `CN1CCN(C2Cc3ccc(F)cc3Sc3cc(F)c(Cl)cc32)CC1` (configuration not stated), the inhibition is 8.23% (inactive).

Consider `CCOC(=O)c1cccnc1NC(=O)c1ccccc1`, for which the inhibition was -7.33% (inactive).

On to `COc1ccccc1C(=O)NC(C(=O)NCCc1nc2ccccc2[nH]1)=C(C)C`, for which the inhibition was -1.36% (inactive).

In the case of `CC(C)OCCCNc1ncnc2c1[nH]c1ccccc12`, the inhibition is 11.2% (inactive).

As to `OCCCCCNc1ncnc2ccccc12`, the inhibition was 2.05% (inactive).

Consider `OCCCNc1ncnc2c1[nH]c1ccccc12`, for which the inhibition was 2.26% (inactive).

For the compound `COCCNc1ncnc2c1[nH]c1ccccc12`, the inhibition was 8.5% (inactive).

As to `CCOCCCNc1ncnc2c1[nH]c1ccccc12`, the inhibition was 0.37% (inactive).

Consider `COc1ccc(CNc2ncnc3c2[nH]c2cc(OC)c(OC)cc23)cc1`, for which the inhibition was 3.65% (inactive).

Consider `O=c1c2[nH]c3ccccc3c2ncn1CCC1=CCCCC1`, for which the inhibition is -7.17% (inactive).

Consider `CCN(CC)CCCNc1ncnc2ccccc12`, for which the inhibition was 0.53% (inactive).

For the compound `COc1cc([N+](=O)[O-])cc(/C=N/NC(=O)c2cc(-c3ccccc3)nc3ccccc23)c1O`, the inhibition was -2.11% (inactive).

Consider `O=C(CCC(=O)c1ccc(F)cc1)NC1CCCN(Cc2ccccc2F)C1` (configuration not stated), for which the inhibition was -3.89% (inactive).

For `O=C(c1cc(Br)ccc1Cl)N1CCCC1`, the inhibition is 6% (inactive).

In the case of `Cc1ccc(NS(=O)(=O)c2ccc(C(=O)NCC(c3ccco3)N(C)C)cc2)cc1` (configuration not stated), the inhibition was -2.21% (inactive).

Regarding `CCOC(=O)C1=C(O)c2ccccc2C(=O)/C1=C\c1ccc(CC)cc1`, the inhibition was -9.78% (inactive).

For the compound `CCCc1ccc(/C=C2\C(=O)c3ccccc3C(O)=C2C(=O)OCC)cc1`, the inhibition was -2.52% (inactive).

Regarding `Nc1ccc(C(=O)Oc2ccc([N+](=O)[O-])cc2)c(O)c1`, the inhibition was -25% (inactive).

For the compound `N#CCC(=O)Nc1ccc(C(=O)OCC(=O)Nc2ccccc2Sc2ccccc2)cc1`, the inhibition is -5.37% (inactive).

Consider `Cc1ccccc1OCC(O)CN1CCN(c2ccc(Cl)cc2)CC1` (configuration not stated), for which the inhibition was 6.16% (inactive).

Take `CNNC(=S)Nc1cccc(C(F)(F)F)c1`: the inhibition was 6.82% (inactive).

In the case of `Nc1ccc2c(c1)N1CCN=C1S2`, the inhibition was -12.9% (inactive).

For `O=C(CC1SC2=NCCN2C1=O)Nc1ccc(Cl)cc1` (configuration not stated), the inhibition is -0.31% (inactive).

As for `Cc1ccc(O)c(-c2cc(C(F)(F)C(F)F)[nH]n2)c1`, the inhibition is -3.16% (inactive).

In the case of `FC(F)C(F)(F)c1cc(-c2ccccc2)n[nH]1`, the inhibition was 5.29% (inactive).

As to `O=c1nc(-c2ccccc2)n(-c2ccc(Cl)cc2)[nH]1`, the inhibition was -11% (inactive).

For the compound `Cc1ccc(OCCC(=O)Nc2ccc(S(=O)(=O)Nc3cc(C)nc(C)n3)cc2)cc1`, the inhibition is -3.66% (inactive).

With `Cc1cc(C(=O)N/N=C/c2ccc([N+](=O)[O-])s2)n[nH]1`, the inhibition was 21.5% (inactive).

Consider `Cn1c(SCC(=O)N/N=C/c2cc([N+](=O)[O-])ccc2O)nnc1-c1ccccc1`, for which the inhibition was 2.1% (inactive).

In the case of `Cn1c(SCC(=O)N/N=C/c2ccc([N+](=O)[O-])s2)nnc1-c1ccccc1`, the inhibition is 17.5% (inactive).

For the compound `O=C(N/N=C/c1ccc([N+](=O)[O-])s1)c1ccncc1`, the inhibition was -1.03% (inactive).

For the compound `COC(=O)N/N=C/c1ccc([N+](=O)[O-])s1`, the inhibition is -3.8% (inactive).

As for `Cc1ccc(C(=O)N/N=C/c2ccc([N+](=O)[O-])s2)cc1`, the inhibition is -14.9% (inactive).

Regarding `O=C(N/N=C\c1ccc([N+](=O)[O-])s1)c1cncc(Br)c1`, the inhibition is -10.5% (inactive).

Consider `Cc1ccc(C(=O)N/N=C\c2cccs2)cn1`, for which the inhibition is -3.85% (inactive).

`O=C(Nc1ccc2c(c1)CCC2)c1ccc(Cl)nc1`: the inhibition is 8.38% (inactive).

`COC/C=C/C1=CC2=CC(=O)C(C)(OC(=O)c3cnc4ccccc4n3)C(=O)C2=CN1c1cccc(C#N)c1` (configuration not stated): the inhibition is 0.42% (inactive).

As for `O=C(CSc1nccc(=O)[nH]1)N1CCOCC1`, the inhibition is -10% (inactive).

Consider `CN(CCCCN1CCOCC1)Cc1nc(-c2ccc3c(c2)OCO3)no1`, for which the inhibition was -10.5% (inactive).

Consider `CCn1cc(C(=O)c2cccs2)c2ccccc21`, for which the inhibition was -0.847% (inactive).

`O=C(CSc1nnc(SCc2ccccc2)s1)N/N=C/C=C/c1ccccc1[N+](=O)[O-]`: the inhibition is 8.59% (inactive).

Turning to `CCn1cc(C(=O)N2CCN(c3ccccc3F)CC2)c(=O)c2ccc(C)nc21`, the inhibition was -6.12% (inactive).
